Here are results for 23 compounds from PubChem BioAssay (NCATS).

What all share (experiment): qHTS profiling for inhibitors of Plasmodium falciparum proliferation (AID 504749); note: nearly all actives have a fitted effect of over 60% in size
Holding throughout (conditions): P. falciparum in erythrocytes, SYBR Green DNA, 72 h; series mostly up to 28.7 µM
(qHTS replaces the single test concentration by a dilution series.)

One test deals with JCK. The gist of the method:
(§1)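 Readout was DNA-dye fluorescence from lysed cultures, ex 485/em 535 nm. Parasitized red cells had grown 72 h with compound; data scaled between 0.29 uM artemisinin and DMSO wells and corrected using vehicle-only plates.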

For the next test, the system named is N140. The gist of the method:
as §1

In the next test the test system is P93_24. The gist of the method: as §1
The test system of a further test is P94_40. The gist of the method:
as §1

A further test has as its system PAD. The gist of the method:
as §1

The next test relates to PC15. The procedure, abridged: as §1
A further test deals with PC26. The procedure, abridged:
as §1

The next test relates to PC49. The gist of the method:
as §1

The next test relates to SC27B. The procedure, abridged:
as §1

The test system of the next test is TAB109. The gist of the method:
as §1

Records with an inconclusive call do not appear. Active and inactive are the calls of the source. Calls come from the whole dose curve; as a rule, active = well fitted inhibition curve with a large enough effect; inconclusive = small, poorly fitted or top-dose-only effect; inactive = flat fitted curve, though single readings scatter.
Potency is the fitted concentration of half-maximal effect.

For `COC(=O)[C@@H]1CC2=CC(=O)CC[C@]2(C)[C@@]23O[C@@H]2C[C@@]2(C)[C@@H](CC[C@@]24CCC(=O)O4)[C@H]13`, the Potency result in the test on JCK, in the test on N140, in the test on P93_24, in the test on P94_40, in the test with PAD and with PC15 was “inactive” throughout. Also, the Potency entry with PC26, in the test with PC49, in the test with SC27B and in the test on TAB109 was “inactive” in each case.

In the case of `CCCCCCc1ccc(O)cc1O`, the Potency result in the test with JCK, in the test on N140, with P93_24, with P94_40, with PAD and with PC15 was “inactive” in each case. The Potency entry with PC26, in the test on PC49, in the test on SC27B and in the test with TAB109 was “inactive” throughout.

Consider `Cc1c(C(C)C)c(=O)n(-c2ccccc2)n1C`, for which the Potency result in the test on JCK, in the test on N140, in the test with P93_24, with P94_40, in the test on PAD and in the test with PC15 was “inactive” throughout. Besides, the Potency result in the test with PC26, in the test on PC49, in the test with SC27B and in the test on TAB109 was “inactive” throughout.

`CCCCCCC[N+](CC)(CC)CCCCc1ccc(Cl)cc1`: the Potency in the test with JCK was 3.16 µM (active); in the test with N140, 2.51 µM (active); in the test on P93_24, 2.24 µM (active); in the test on P94_40 it was 2 µM (active); in the test on PAD it was 3.98 µM (active); with PC15 it was 1.58 µM (active). Further, the Potency with PC26 is 2.03 µM (active); in the test with PC49 it was 3.16 µM (active); in the test with SC27B it was 2.82 µM (active); with TAB109, 2 µM (active).

For the compound `Oc1ccc(Cl)c2cccnc12`, the Potency result in the test on JCK, with N140, in the test on P93_24, in the test on P94_40, in the test on PAD and in the test on PC15 was “inactive” in each case. Further, the Potency result in the test on PC26, with PC49, in the test on SC27B and in the test with TAB109 was “inactive” each time.

Turning to `CCOC(=O)n1ccn(C)c1=S`, the Potency entry with JCK, in the test with N140, in the test on P93_24, in the test with P94_40, with PAD and in the test with PC15 was “inactive” throughout. For the same compound, the Potency entry with PC26, with PC49, in the test on SC27B and with TAB109 was “inactive” throughout.

As to `O=C1c2ccccc2C(=O)C1c1ccccc1`, the Potency entry in the test with JCK, in the test on N140, in the test with P93_24, in the test on P94_40, with PAD and in the test on PC15 was “inactive” throughout. Further, the Potency entry in the test on PC26, with PC49, in the test with SC27B and in the test with TAB109 was “inactive” throughout.

As for `CCOC(=O)c1cccc(N)c1`, the Potency entry in the test with JCK, in the test with N140, with P93_24, with P94_40, with PAD and with PC15 was “inactive” each time. Further, the Potency entry in the test with PC49, in the test with SC27B and in the test on TAB109 was “inactive” throughout. Also, the Potency in the test on PC26 is 16.9 µM (active).

On to `Cc1c(C(N)=O)cc([N+](=O)[O-])cc1[N+](=O)[O-]`, for which the Potency result in the test on JCK, in the test on N140, in the test with P93_24, in the test on P94_40, with PAD and in the test with PC15 was “inactive” in each case. Moreover, the Potency result in the test with PC26, in the test on PC49, with SC27B and in the test with TAB109 was “inactive” in each case.

Consider `COCc1c(C(C)C)nc(C(C)C)c(/C=C/[C@@H](O)C[C@@H](O)CC(=O)O)c1-c1ccc(F)cc1`, for which the Potency entry with JCK, in the test on N140, in the test with P93_24, with P94_40, in the test on PAD and with PC15 was “inactive” each time. Further, the Potency entry in the test on PC26, in the test with PC49 and with TAB109 was “inactive” each time.

On to `NC(=O)C(=O)N/N=C/c1ccc([N+](=O)[O-])o1`, for which the Potency entry in the test on JCK, in the test with N140, with P93_24, in the test on P94_40, in the test on PAD and with PC15 was “inactive” throughout. The Potency result in the test with PC49, in the test on SC27B and with TAB109 was “inactive” each time.

Consider `O=C1CCC(c2ccc(-n3ccnc3)cc2)=NN1`, for which the Potency entry in the test on JCK, with N140, in the test with P93_24, in the test on P94_40, in the test on PAD and in the test with PC15 was “inactive” throughout. Further, the Potency result in the test on PC26, in the test on PC49, in the test with SC27B and with TAB109 was “inactive” throughout.

Turning to `Cc1cc(=O)n(-c2ccccc2)n1C`, the Potency entry in the test on JCK, in the test with N140, with P93_24, with P94_40, in the test on PAD and in the test on PC15 was “inactive” throughout. Besides, the Potency entry in the test with PC26, in the test with PC49, in the test with SC27B and in the test with TAB109 was “inactive” throughout.

Take `CCCCC(CC)CN=C(N)NC(N)=NCCCCCCN=C(N)NC(N)=NCC(CC)CCCC` (stereo not drawn): the Potency in the test on JCK is 3.98 µM (active); with N140 it was 1 µM (active); in the test with P93_24, 1.78 µM (active); in the test on P94_40, 1.26 µM (active); in the test with PAD, 0.891 µM (active); with PC15, 2.82 µM (active). Besides, the Potency was 1.51 µM (active) in the test with PC26, 2.24 µM (active) in the test with PC49, 2 µM (active) in the test on SC27B and 1.12 µM (active) in the test on TAB109.

As for `O=C(O)CNC(=O)c1ccccc1`, the Potency result in the test on JCK, in the test with N140, with P93_24, in the test with P94_40, with PAD and with PC15 was “inactive” throughout. The Potency entry in the test with PC26, with PC49, in the test on SC27B and in the test on TAB109 was “inactive” throughout.

Regarding `CCCCOc1ccc(C(=O)CCN2CCCCC2)cc1`, the Potency result in the test on JCK, in the test on N140, with P93_24, in the test with P94_40, in the test on PAD and in the test with PC15 was “inactive” each time. The Potency entry in the test with PC26, in the test on PC49, in the test on SC27B and with TAB109 was “inactive” in each case.

Take `O=C(COc1ccc(Cl)cc1)N1CCN(Cc2ccc3c(c2)OCO3)CC1`: the Potency entry with JCK, with N140, in the test on P93_24, in the test on P94_40, with PAD and in the test with PC15 was “inactive” in each case. The Potency entry in the test with PC26, in the test on PC49, with SC27B and with TAB109 was “inactive” throughout.

Turning to `CC1(C)CCC(NC(=O)[C@@H](N)CCC(=O)O)CC1`, the Potency entry in the test on JCK, in the test with N140, with P93_24, in the test with P94_40, in the test with PAD and with PC15 was “inactive” in each case. Moreover, the Potency result in the test on PC49, in the test with SC27B and with TAB109 was “inactive” each time.

As for `CC(=O)N(O)CCCCCNC(=O)CCC(=O)N(O)CCCCCNC(=O)CCC(=O)N(O)CCCCCN`, the Potency in the test on JCK is 10 µM (active). Also, the Potency entry with N140, with P93_24, with P94_40, in the test on PAD, with PC15 and in the test on PC26 was “inactive” throughout. In addition, the Potency result in the test on SC27B and in the test with TAB109 was “inactive” in each case.

As to `CC(C)(C)CC(C)(C)c1ccc(OCCOCC[N+](C)(C)Cc2ccccc2)cc1`, the Potency is 6.31 µM (active) in the test on JCK; 3.98 µM (active) in the test with N140; 6.31 µM (active) in the test on P93_24; 5.01 µM (active) in the test with P94_40; 8.91 µM (active) with PAD; 5.01 µM (active) in the test with PC15. Besides, the Potency in the test with PC26 was 4.26 µM (active); in the test on PC49 it was 6.31 µM (active); with SC27B it was 5.62 µM (active); in the test on TAB109, 5.62 µM (active).

Consider `CCCCC1=NC2(CCCC2)C(=O)N1Cc1ccc(-c2ccccc2-c2nn[nH]n2)cc1`, for which the Potency result with JCK, in the test on N140, in the test with P93_24, in the test with P94_40, with PAD and with PC15 was “inactive” each time. Also, the Potency entry in the test on PC49 and in the test on TAB109 was “inactive” each time.

Turning to `CCN(CC)C(=O)/C(C#N)=C/c1cc(O)c(O)c([N+](=O)[O-])c1`, the Potency entry in the test with JCK, with N140, in the test with P93_24, with P94_40, in the test on PAD and in the test with PC15 was “inactive” each time. Besides, the Potency entry in the test with PC26, in the test with PC49, in the test with SC27B and in the test with TAB109 was “inactive” in each case.

With `CC(C)(C(=O)c1cccnc1)c1cccnc1`, the Potency in the test with JCK was 10 µM (active). Further, the Potency result with N140, in the test on P93_24, in the test on P94_40, in the test with PAD, in the test on PC15 and in the test on PC26 was “inactive” each time. The Potency entry in the test on SC27B and in the test on TAB109 was “inactive” in each case.
